Screening results as filed in PubChem.
KB-3-1 cytotox – qHTS assay for MDR1-selective chemotherapeutics: Primary screen using the parental adenocarcinoma cell KB-3-1; KB-3-1 viability, CellTiter-Glo ATP luminescence, 72 h; Potency, µM (series often up to 46.1 µM), actives largely listed as cytotoxic; 400,000 compounds, 1.4% hits; note: % is set by controls: 0 for no effect and ±100 for the full control effect; nearly all actives have a fitted effect of over 60% in size
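KB-3-1 cells, DMEM (no phenol red) + 10% FBS; compound by pin transfer, 72 h, 37 °C. Readout: CellTiter-Glo luminescence after 10 min. Data normalized, curve-fitted.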
SW480 rereplic – A quantitative high throughput screen for small molecules that induce DNA re-replication in SW480 colon adenocarcinoma cells. 340,000 compounds, 1.8% hits. Potency, µM (series often up to 46.1 µM), for the others: at the highest dose re-replication activation, actives largely listed as activators. SW480 DNA re-replication, Hoechst DNA content imaging, 48 h; note: % of control where 0% means no effect; nearly all actives have a fitted effect of over 55% in size
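Treated cells incubate 48 hr (37 C, 5% CO2), are stained 40 min with Hoechst, and nuclear fluorescence is enumerated; a rise in nuclei with high DNA signal marks re-replication.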
KB-V1 MDR tox – qHTS assay for MDR1-selective chemotherapeutics: Primary screen using the drug-selected MDR subline cells KB-V1; KB-V1 MDR cells viability, CellTiter-Glo, 72 h; Potency, µM (highest dose often 46.1 µM), hits mostly cytotoxic; 400,000 compounds, 3.4% hits; note: % is set by controls: 0 for no effect and ±100 for the full control effect; nearly all actives have a fitted effect of over 60% in size
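Compound-treated KB-V1 multidrug-resistant cells, 72 h, 37 degrees C; viability by CellTiter-Glo. Fitted qHTS curves give the values.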
MCF10A rerep – A quantitative high throughput screen for small molecules that induce DNA re-replication in MCF 10a normal breast cells | Potency, µM (titrated, usually from 46.1 µM), for the others: at the top dose activity, positive = re-replication, hits mostly activators | 350,000 compounds, 2.9% hits | MCF 10A DNA re-replication, Hoechst nuclear intensity, 48 h; note: % of control where 0% means no effect; nearly all actives have a fitted effect of over 50% in size
ALOX12 inh – Primary qHTS assay for inhibitors of human arachidonate 12S-lipoxygenase (ALOX12): Round 2; Polyunsaturated fatty acid lipoxygenase ALOX12 (Homo sapiens), P18054; purified 12hLO, xylenol orange hydroperoxide absorbance; Potency, µM (top dose mostly 108 µM), for inactives: at the highest dose activity change, negative = inhibition, usual class: inhibitors; 580,000 compounds, 1.1% hits; AID 1671190, 2021; note: % is set by controls: 0 for no effect and ±100 for the full control effect
Target sequence (P18054 whole entry, looked up): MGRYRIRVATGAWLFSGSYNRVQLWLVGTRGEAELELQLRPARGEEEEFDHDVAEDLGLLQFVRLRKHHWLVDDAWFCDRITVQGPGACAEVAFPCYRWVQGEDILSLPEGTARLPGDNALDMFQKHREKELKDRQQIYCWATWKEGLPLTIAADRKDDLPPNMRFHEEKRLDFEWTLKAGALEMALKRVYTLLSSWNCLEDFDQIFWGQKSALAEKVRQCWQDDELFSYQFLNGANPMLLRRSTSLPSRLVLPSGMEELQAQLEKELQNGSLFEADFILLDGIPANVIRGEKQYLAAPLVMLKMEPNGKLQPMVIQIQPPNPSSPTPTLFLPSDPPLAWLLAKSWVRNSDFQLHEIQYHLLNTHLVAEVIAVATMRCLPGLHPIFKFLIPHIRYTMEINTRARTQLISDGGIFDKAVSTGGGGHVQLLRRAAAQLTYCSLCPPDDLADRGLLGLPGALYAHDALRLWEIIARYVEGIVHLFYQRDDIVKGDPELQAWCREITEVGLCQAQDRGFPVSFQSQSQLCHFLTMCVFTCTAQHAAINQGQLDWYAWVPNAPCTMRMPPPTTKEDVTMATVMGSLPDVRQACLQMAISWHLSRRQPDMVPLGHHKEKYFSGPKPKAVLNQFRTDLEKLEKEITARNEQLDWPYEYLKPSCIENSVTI
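Hydroperoxide product was detected by ferrous iron/xylenol orange as the 573 to 405 nm absorbance ratio. Arachidonic acid at 40 uM (final) was turned over for 30 min at room temperature by 150 nM human 12hLO, pH 7.0 Hepes buffer, after 15 min compound preincubation.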
PINK1 modulator – A Quantitative High throughput Screen to Identify Chemical Modulators of PINK1 Expression. PINK1 immunofluorescence, high-content cytometry, 24 h. Potency, µM (top dose mostly 76.6 µM), without a hit: at the highest dose activation (PINK1 increase), most hits filed as activators. 410,000 compounds, 0.2% hits. AID 624263, 2012; active = well fitted activation curve with a large enough effect; inconclusive = small, poorly fitted or top-dose-only effect; cell line not stated here; note: % of control where 0% means no effect; nearly all actives have a fitted effect of over 65% in size
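Stable cell line, 250 cells/well, 12 h attachment; compounds pinned at 5 concentrations, 24 h; CCCP control. Fixed with nuclear dye, primary antibodies 12 h at 10 degrees C, secondary plus cell stain; laser-scanning cytometer read.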
An asterisk follows results filed as active; i = inactive; ? = inconclusive; · = not tested or not shown; [ ] = remark or other dose. Hits are enriched below; roughly 5.8% of the tested compounds scored in any of these assays. Unless noted, calls come from the whole dose curve; as a rule, active = well fitted curve in the direction sought with a large enough effect; inconclusive = small, poorly fitted or top-dose-only effect, or another doubt; inactive = no such curve, though single readings can be large; an effect the other way counts as inactive or inconclusive. Potency is the fitted concentration of half-maximal effect.

SMILES	KB-3-1 cytotox	SW480 rereplic	KB-V1 MDR tox	MCF10A rerep	ALOX12 inh	PINK1 modulator
Cc1[nH]c2ccccc2c1C(c1ccccn1)N1CCC(C(N)=O)CC1 (stereo unspecified)	?	2%[9.22 µM]	i	?	?	1%
CCCc1cc(=O)oc2c(C)c(OCC(=O)OC(C)(C)C)ccc12	·	·	·	·	-15%	·
Cc1ccc2oc(-c3cccc(NC(=S)NC(=O)/C=C/c4ccco4)c3)nc2c1	?	?	?	9.2µM*	?	6%
CCN(CC)S(=O)(=O)c1cc(NC(=O)C(=O)c2c(-c3ccccc3)cc3ccccn23)ccc1C	i	1%	i	9%	-10%	-2%
OC(CC#CCN1CCN(CC#CCC(O)(c2ccccc2)c2ccccc2)CC1)(c1ccccc1)c1ccccc1	·	·	·	·	11µM*	·
O=C(NCCc1ccc(Cl)cc1)c1nc(-c2cccc(F)c2)c2cnccn12	·	·	·	·	51%	·
COC(=O)C1=C(C)N(Cc2ccc(Br)cc2)C(=S)NC1c1ccc(OC)cc1 (stereo unspecified)	·	·	·	·	45µM*	·
O=C1C2=C(Nc3ccccc3SC2c2ccc(C(F)(F)F)cc2)c2ccccc21 (stereo unspecified)	?	·	16µM*	·	4%	?
C=CCSc1nc2ccccc2n1Cc1nnc(-c2cccs2)o1	i	-1%	6.5µM*	1%	0%	-3%
CCc1noc(-c2cn(C3CCN(C(=O)c4sccc4C)C3)nn2)n1 (stereo unspecified)	·	·	·	·	45µM*	·
COC(=O)c1ccc(C2NC(C(=O)O)CS2)cc1 (stereo unspecified)	i	0%	i	?	0%	2%[38.3 µM]
CC1CCN(c2ncnc3c2cnn3Cc2ccc(Cl)cc2)CC1	i	3%	?	23%	3%	4%
Cc1ccc(NC(=S)NNC(=O)c2nnn(-c3ccccc3)c2C)cc1	i	71%	21µM*	-75%	-24%	1%
O=C(CN1CCN(CC(=O)Nc2cccc(F)c2)CC1)NCCc1c[nH]c2ccccc12	·	·	·	·	13%	·
CCOc1ccc(/C=C2/C(=O)N(c3ccc(OC)cc3)C(=S)N2CC(=O)OC)cc1OCC	i	-30%	i	23%	-8%	14%
COc1ccc(Nc2cc3c(cn2)cc(-c2cccc(C(F)(F)F)c2)n3C)cc1	·	·	·	·	45µM*	·
C=CCc1cc(C(=O)N2CCCCC2)ccc1O	?	1%	21µM*	-1%	-8%	-2%[38.3 µM]
CCOC(=O)N1CCN(C(=S)Nc2cccc(C)c2)CC1	i	-14%	18µM*	6%	0%	1%
CC1(C)Cc2c(sc(/N=C/N3CCCCCC3)c2C#N)C(C)(C)N1	?	0%	i	16µM*	0%	0%
CCn1c(O)c(/C=C/C=C/C=Nc2ccccc2)sc1=S	i	-1%	?	8%	?	0%
Cn1c(SCc2ccccc2F)nc2cccnc21	i	-2%	18µM*	-3%	6%	2%[38.3 µM]
C(=C\c1nc2ccccc2nc1/C=C/c1ccc2c(c1)OCO2)/c1ccc2c(c1)OCO2	?	·	i	·	·	0%
CCN(CC)C(=O)COC(=O)c1ccccc1-c1ncc(-c2ccc(F)cc2)o1	·	·	·	·	30%	·
O=C(NCc1ccccc1)C(c1cccs1)N(Cc1cccs1)C(=O)c1cnccn1 (stereo unspecified)	i	9%	2.6µM*	?	0%	1%
CCn1cc(CN2CCC(C(=O)Nc3cccc(-c4cccc(F)c4)c3)CC2)cn1	·	2%	·	0%	0%	1%
SMILES	KB-3-1 cytotox	SW480 rereplic	KB-V1 MDR tox	MCF10A rerep	ALOX12 inh	PINK1 modulator
Cc1ccccc1-c1nc2cc(NC(=O)/C=C/c3ccco3)ccc2o1	·	·	·	·	25µM*	·
CCc1ccc(NCc2cc3c(C)nn(-c4ccccc4)c3[nH]c2=O)cc1	i	?	18µM*	?	-9%	·
CCOC(=O)c1c(NC(=S)Nc2ccc(OC)cc2)sc2c1CCCCC2	i	1%	i	10%	-17%	0%
Cc1cc(C)cc(N=Cc2ccc([N+](=O)[O-])s2)c1	?	3.7µM*	?	21µM*	-9%	-1%
COc1cccc(N(CC(=O)Nc2ccc(C(N)=O)cc2)S(=O)(=O)c2ccccc2)c1	·	·	·	·	-9%	·
COc1ccc(C2=NOC(C(=O)NCc3ccccc3)C2)cc1 (stereo unspecified)	7.3µM*	2.6µM*	7.3µM*	0.37µM*	22%	6%[38.3 µM]
O=C(NCCC1CCCCN1S(=O)(=O)c1ccccc1)C(=O)NC1CCCC1 (stereo unspecified)	i	-2%	?	3%	-7%	3%
CC(C)C(NC(=O)c1ccccn1)C(=O)O (stereo unspecified)	·	·	·	·	8%	·
O=C(Cn1ncc2c3ccccc3n(Cc3ccccc3)c2c1=O)N1CCN(c2ccccn2)CC1	i	-3%	i	-11%	·	2%
CC(=O)Nc1ccc2nc(-c3cc(C)ccc3C)[nH]c2c1	?	·	16µM*	·	-7%	7%
CCOc1ccccc1NC(=O)C1=C(C)NC(=S)NC1c1cccs1 (stereo unspecified)	i	-10%	13µM*	-70%	-28%	2%
Cc1nccc(-c2cccc(C(=O)O)c2)n1	·	·	·	·	-8%	·
CC(C(=O)NC(C)(C)C)N1CCC(C(=O)NCc2ccco2)CC1 (stereo unspecified)	·	·	·	·	37%	·
CCCCCNc1nc2ccccc2nc1NS(=O)(=O)c1cccc(C)c1	·	·	·	·	34%	·
COC(=O)c1ccc(Cn2c(C)c(C(=O)NCc3ccc([N+](=O)[O-])cc3)sc2=O)o1	i	·	?	·	-2%	0%
Cc1cccc(NC(=O)CN2CCN(CC(=O)Nc3cccc(C)c3)CC2)c1	i	1%	?	21µM*	-4%	-3%[38.3 µM]
